Out of some 220,000 compounds screened, about 910 (0.41%) were called active. This is one part of a sample in which actives are shown more often than they occur. Measured potencies and affinities stand elsewhere. Unmarked numbers belong to inactive results.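 Rule for the calls: active = primary inhibition above the hit cutoff, then over 50% inhibition at one or more dose response concentrations (cut at about 23% in these data, passing the limit was not always enough); inconclusive = conflicting primary data, or primary hits not chosen for dose response; inactive = low primary inhibition, or under 50% at every dose.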
target: Aminopeptidase N (Plasmodium falciparum (isolate 3D7)) (UniProt O96935); assay: malaria alanyl aminopeptidase activity blockers – biochemical, fluorogenic H-Leu-NHMec substrate, 1536-well (AID 1445); conditions: recombinant M1AAP, H-Leu-NHMec fluorogenic kinetic assay; at 30 µM, hits give high values unless noted;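 note: plate controls were DMSO full reaction for no effect and no enzyme background for full effect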
Sequence (O96935 whole entry, looked up): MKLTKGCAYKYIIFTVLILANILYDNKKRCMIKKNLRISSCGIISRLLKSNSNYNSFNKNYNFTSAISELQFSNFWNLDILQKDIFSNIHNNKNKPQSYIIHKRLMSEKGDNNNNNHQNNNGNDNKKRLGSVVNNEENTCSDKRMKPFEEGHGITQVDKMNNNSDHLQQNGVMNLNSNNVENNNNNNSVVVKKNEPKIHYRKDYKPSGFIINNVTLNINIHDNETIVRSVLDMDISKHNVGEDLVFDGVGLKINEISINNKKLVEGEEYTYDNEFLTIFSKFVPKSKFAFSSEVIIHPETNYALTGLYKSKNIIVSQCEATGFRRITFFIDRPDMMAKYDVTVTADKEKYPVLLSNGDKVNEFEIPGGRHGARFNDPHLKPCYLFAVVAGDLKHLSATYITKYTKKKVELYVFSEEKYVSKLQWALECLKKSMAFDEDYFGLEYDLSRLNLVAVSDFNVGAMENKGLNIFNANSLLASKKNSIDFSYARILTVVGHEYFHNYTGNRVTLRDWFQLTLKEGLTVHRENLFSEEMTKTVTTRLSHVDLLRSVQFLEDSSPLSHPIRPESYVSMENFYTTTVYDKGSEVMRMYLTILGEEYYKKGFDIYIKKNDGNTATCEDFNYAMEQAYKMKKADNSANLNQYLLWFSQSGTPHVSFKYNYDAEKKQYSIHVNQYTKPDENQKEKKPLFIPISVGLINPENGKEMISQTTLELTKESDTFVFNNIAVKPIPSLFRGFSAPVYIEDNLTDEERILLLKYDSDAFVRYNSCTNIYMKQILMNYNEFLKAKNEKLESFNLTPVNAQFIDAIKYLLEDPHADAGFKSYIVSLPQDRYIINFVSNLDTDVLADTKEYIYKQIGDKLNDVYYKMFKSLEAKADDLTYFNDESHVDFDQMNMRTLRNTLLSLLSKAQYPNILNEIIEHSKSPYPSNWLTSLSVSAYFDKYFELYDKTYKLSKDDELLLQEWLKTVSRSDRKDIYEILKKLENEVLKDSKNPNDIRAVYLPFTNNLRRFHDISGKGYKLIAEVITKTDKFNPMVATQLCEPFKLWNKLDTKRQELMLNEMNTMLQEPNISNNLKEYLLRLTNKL

| Compound | inhibition |
| --- | --- |
| COc1ccc(N(CC(=O)Nc2ccccc2C(=O)O)S(=O)(=O)c2ccc(C)c([N+](=O)[O-])c2)cc1 | 6.07% |
| C/C(=N\NC(=O)COc1ccc(C(C)(C)C)cc1)c1ccc(OC(F)F)cc1 | 6.66% |
| O=C(COc1ccccc1/C=C1/NC(=O)NC1=O)Nc1ccccc1 | 16.8% |
| COc1ccc(-n2c(SCC(=O)NCc3ccco3)nnc2-c2c[nH]c3ccccc23)cc1 | 3.42% |
| O=S(=O)(Nc1nc2ccccc2nc1Cl)c1ccc2c(c1)OCCO2 | 15.8% |
| Cc1ccc(NC(=S)C2=C(O)c3sccc3N(C)S2(=O)=O)cc1 | 25.2% (active) |
| CCOc1ccc2nc(NC(=O)CSc3ccccc3)sc2c1 | 8.9% |
| CCCc1cc(=O)oc2cc(C)c(CN3CCCC3)c(O)c12 | 13.2% |
| O=[N+]([O-])c1cccc(S(=O)(=O)Nc2nc3ccccc3nc2Nc2cccc(S(=O)(=O)N3CCCCC3)c2)c1 | 9.64% |
| COc1ccc(S(=O)(=O)N2CCC(NC(=O)C(Cc3cccc(OC)c3OC)NC(C)=O)CC2)cc1 (stereo not given) | 12.2% |
| Cc1ccc(-c2nc3ccccc3c(=O)n2NC(=O)c2cccs2)cc1 | 5.47% |
| COc1ccc(NC(=O)Nc2cccnc2)c(OC)c1 | 2.93% |
| COc1ccc(C=O)cc1CSc1nnc(COc2cccc3cccnc23)o1 | 3.48% |
| Cc1ccc(Cl)cc1NC(=O)c1cccc(OC(F)F)c1 | 5.73% |
| O=C(CCNC(=O)c1ccccc1Cl)Nc1ccc(S(=O)(=O)Nc2ncccn2)cc1 | -2.53% |
| CCn1c(C(=O)N2CCC(C(=O)NCc3ccc4c(c3)OCO4)CC2)cc2sccc21 | 31.3% (active) |
| Oc1c(C(c2cccc(F)c2)N2CCN(Cc3ccccc3)CC2)sc2ncnn12 (stereo not given) | 9.71% |
| O=C(Nc1ccc(Cl)c(Cl)c1)C1CC(=O)N(c2ccc(Br)cc2)C1 (stereo not given) | -1.64% |
| O=C(CSc1ccc(-c2ccccn2)nn1)c1ccc(F)cc1 | 1.12% |
| CC(C)C[C@H](NC(=O)c1nc[nH]c1C(=O)NC1CCN(C(=O)OC(C)(C)C)CC1)C(=O)OCc1ccccc1 | -9.66% |

| Compound | inhibition |
| --- | --- |
| CCOC(=O)c1cc(C(=O)c2ccccc2O)cn2c(=O)c3c(C)c(C)sc3nc12 | 13.9% |
| Cc1ccc(S(=O)(=O)N2CCN(C(=O)CC(C)(C)C)CC2)cc1 | 3.77% |
| Nc1nnc(CC(=O)N/N=C/c2cccc([N+](=O)[O-])c2)s1 | -3.46% |
| O=Cc1cn(CC(=O)N2CCc3ccccc32)c2ccccc12 | 2.93% |
| Cc1cccc2cc(COC(=O)c3cccc([N+](=O)[O-])c3)c(=O)[nH]c12 | 3.82% |
| O=C(c1ccc(F)cc1)N(NC(=O)C(O)(c1ccccc1)c1ccccc1)c1ccccc1 | 0.71% |
| COc1ccc(NC(=O)Nc2ccc(OCC(=O)N3CCOCC3)cc2)cc1OC | 0.44% |
| CCc1cc(=O)oc2cc(C)cc(OCc3nn[nH]n3)c12 | 9.2% |
| O=C(CSc1nnc(SCc2ccccc2)s1)N/N=C/c1ccc(Cl)cc1Cl | 5.23% |
| Cn1c(N)c(C(=O)COC(=O)C2=COCCO2)c(=O)n(C)c1=O | 3.8% |
| CC(C)c1ccc2oc(-c3ccc(N)cc3)nc2c1 | 4.91% |
| CCN(CC(=O)Nc1ccccc1OC)C(=O)COc1ccc2ccccc2c1 | 5.71% |
| COc1cc(/C=N/NC(=O)C(Cc2c[nH]c3ccccc23)NC(=O)OCC(C)C)cc([N+](=O)[O-])c1OCc1ccccc1 (stereo not given) | 9.91% |
| COc1cc(Cl)c(C)cc1NC(=O)c1ccc2c(SCC(=O)O)c3c(nc2c1)CCCC3 | 39.2% |
| COc1ccc(NC(=O)c2ccc(-c3ccccc3Cl)o2)cc1 | 2.03% |
| CSc1nc2ncc(-c3ccsc3)c(N)n2n1 | 7.33% |
| CCCCc1ccc(NC(=O)COc2ccc(C(=O)Nc3ccccc3C)cc2)cc1 | -2.91% |
| CCC(=O)N(Cc1ccco1)C1CC(=O)N(c2ccccc2)C1=O (stereo not given) | 0.67% |
| O=C(NCc1cccnc1)c1cc([N+](=O)[O-])ccc1N1CCOCC1 | 4.23% |
| CS(=O)(=O)N(CC(=O)NCc1ccccc1Cl)C1CCCCC1 | -3.91% |

| Compound | inhibition |
| --- | --- |
| Nc1ccc(C(=O)OCC(=O)c2cccc([N+](=O)[O-])c2)cc1 | -2.36% |
| CS(=O)(=O)N1CCN(c2ccc(NC(=S)NC(=O)c3ccccc3[N+](=O)[O-])cc2)CC1 | 2.8% |
| Cc1ccc(N(CC(=O)O)S(C)(=O)=O)cc1Cl | -5.06% |
| CCOC(=O)N1CCN(S(=O)(=O)c2ccc(C(=O)Nc3sc4c(c3C#N)CCC4)cc2)CC1 | 4.62% |
| O=C(Cc1cccs1)Nc1nnc(-c2ccc(F)cc2)s1 | -2.11% |
| Cc1nc(CNC(=O)c2cc(COc3ccc(F)cc3Cl)on2)cs1 | 3.28% |
| Cc1ccc(C(=O)Nc2ccc(Oc3ccc(C(=O)O)c(C(=O)O)c3)cc2)cc1C | 5.36% |
| CCOC(=O)c1ccc(N=c2sc(C(=O)OC)cc(=O)n2Cc2ccc3c(c2)OCO3)cc1 | 4.78% |
| COc1ccc(-c2nc(SCC(=O)NCc3ccco3)c(-c3ccccc3)[nH]2)cc1OC | 8.46% |
| CC(c1ccccc1)C1CC(=O)N(C2CCCCC2)C1=O (stereo not given) | -0.34% |
| Cc1cccc(CSc2ncccc2C(=O)O)c1 | 2.89% |
| O=C(NCc1ccccn1)C1CCN(S(=O)(=O)c2cc(Cl)ccc2Cl)CC1 | 3.1% |
| Cc1cc(C)n(-c2ccc(C(=O)OCC(=O)c3c(N)n(C)c(=O)n(C)c3=O)cc2)n1 | 4.93% |
| COc1ccc(C(=O)Nc2cccc(OC)c2)cc1 | 1.64% |
| COc1ccc(C)cc1NC(=O)Cn1cnnn1 | 2.9% |
| CCOC(=O)CC1C(=O)NCCN1C(=O)c1cc2c(=O)n3ccccc3nc2s1 (stereo not given) | -1.82% |
| N=C1/C(=C\c2coc3ccccc3c2=O)C(=O)N=C2SC=CN12 | 52.2% |
| CCCC(=O)NCc1cc(-c2nn(C)c(=O)c3ccccc23)ccc1C | -1.83% |
| Cc1ccc(CNC(=O)CN(CCc2ccccc2)S(C)(=O)=O)cc1 | 1.36% |
| CC(C)CCNC(=O)C(c1ccco1)N(CCCO)C(=O)Cn1nnc(-c2ccc(F)cc2)n1 (stereo not given) | 2.71% |
